According to PubChem BioAssay AID463173 (ICCB-Longwood Screening Facility, Harvard Medical School, 2010):
Screen size: about 52,000 compounds; about 4,300 (8.3%) were called active. The sample holds actives, similar compounds and a random draw of the others, so the mix is not that of the screen. Rule as the data show it: active = survival mostly below about 52% (no sharp cut-off); inactive = mostly above about 56%.

Tested on: DeltatarO mutant
Experiment: growth inhibition of S. aureus wild type versus tarO mutant, primary screen, teichoic acid synthesis inhibitors, RN4220, OD600 (AID 463173)
Settings: OD600, 18 h, stronger effect = lower value, screened at 18.75 µg/mL (by protocol)

| Compound | survival |
| --- | --- |
| CCc1nnc(NC(=O)c2nc(S(=O)(=O)Cc3ccc(C)cc3)ncc2Cl)s1 | 42% (active) |
| CCOC(=O)c1cc(-c2ccc(C)cc2)n(CC(=O)Nc2ccc(OC)c(Cl)c2)c1C | 67% (inactive) |
| CC(C)(C)c1ccc(-c2nc3cc(NC(=O)c4cc5ccccc5o4)ccc3o2)cc1 | 71% (inactive) |
| O=C(Nc1nc2ccc(Cl)cc2s1)c1cc(=O)c2ccccc2o1 | 32% (active) |
| COc1ccc(-c2nc3ccccc3o2)cc1NC(=O)c1cc(Br)ccc1OC | 40% (active) |
| Cc1ccc(Nc2c(-c3ccc(Br)o3)nc3ccccn23)cc1 | 112% (inactive) |
| COc1ccc(Cn2c(=O)[nH]c3cc(C(=O)N4CCN(c5cc(C)ccc5C)CC4)ccc3c2=O)cc1 | 73% (inactive) |
| COc1cc(OC)c(N(C)C(=O)c2cc3c(s2)-c2ccccc2OC3)cc1Cl | 60% (inactive) |
| Cc1nnc(NC(=O)c2nc(SC(C)C)ncc2Cl)s1 | 72% (inactive) |
| Cc1cc(S(=O)(=O)Nc2ccc(O)c(Sc3nc4ccccc4s3)c2)ccc1Cl | -1% (active) |
| CC(CCc1ccccc1)NC(=O)Cn1c(=O)nc(-c2ccccc2)c2ccccc21 (stereo unspecified) | 99% (inactive) |
| COc1cccc(-c2cn3c(n2)sc2cc(C(=O)NCCc4ccc(OC)c(OC)c4)ccc23)c1 | 49% (inactive) |
| CCOC(=O)C1(C)C=C(Nc2ccc(C)cc2)C(=O)N1c1ccccc1 (stereo unspecified) | 50% (inactive) |
| COC(=O)c1ccccc1NC(=O)C1CCCN(c2ncnc3onc(C)c23)C1 (stereo unspecified) | 80% (inactive) |
| CCOC(=O)c1ccc(NC(=O)CCCc2nc(-c3ccccc3Cl)no2)cc1 | 36% (active) |
| CC1CCCc2sc3nc(SCC(=O)c4ccc(Br)cc4)nc(N)c3c21 (stereo unspecified) | 42% (inactive) |
| CCOc1ccc(NC(=O)CC2C(=O)N(c3ccccc3)C(=O)N2Cc2ccc3c(c2)OCO3)cc1 (stereo unspecified) | 79% (inactive) |
| Cc1cc(C)cc(NC(=O)COCc2cc(-c3ccc4c(c3)OCO4)on2)c1 | 55% (inactive) |
| CCOc1ccc(-c2nc(Cn3c(=O)cc(-c4ccccc4)c4c(C)nn(C)c43)c(C)o2)cc1 | 128% (inactive) |
| N#CC1=C(N)C(C#N)(C#N)C(c2ccccc2)C2CCCC=C12 (stereo unspecified) | 97% (inactive) |
| CN(C(=O)C(=O)Nc1ccc2nc3n(c(=O)c2c1)CCCCC3)c1cccc(C(F)(F)F)c1 | 76% (inactive) |

| Compound | survival |
| --- | --- |
| Oc1ccc(/C=C/c2nc(-c3ccccc3O)n(-c3ccccc3)n2)c(O)c1 | -3% (active) |
| Cc1ccc(C(=O)Nc2ccc(-n3c(C)nc4ccccc4c3=O)cc2)cc1[N+](=O)[O-] | 117% (inactive) |
| CCc1ccc(-c2nc(CN3CCC(C(=O)NCCc4ccc(C)cc4)CC3)c(C)o2)cc1 | 95% (inactive) |
| CCOC(=O)CC(NC(=O)c1cc2cc(OC)ccc2oc1=O)c1ccc(OC)cc1 (stereo unspecified) | 74% (inactive) |
| CCOc1ccc(CNC(=O)c2cc3ccccn3n2)cc1OC | 74% (inactive) |
| CCOc1ccc(CNC(=O)CCCn2c(=O)c3cccn3c3ccc(F)cc32)cc1 | 41% (active) |
| CCOc1ccc(NC(=O)CCc2c(C)nc3c4c(C)cc(C)nc4nn3c2C)cc1 | 125% (inactive) |
| Oc1ccc(NCc2ccccc2OCc2ccc(Cl)cc2)cc1 | 91% (inactive) |
| Cc1ccc(-n2c(=O)c3c(cnn3C)n(CC(=O)Nc3cccc(Cl)c3)c2=O)cc1 | 55% (active) |
| N#Cc1cc2cc3c(cc2nc1SCC(=O)N1CCN(c2ccc(F)cc2)CC1)OCCO3 | 67% (inactive) |
| CCCCC(CC)CNC(=O)CN(C)S(=O)(=O)c1ccc2c(c1)c(=O)n(C)c(=O)n2C (stereo unspecified) | 73% (inactive) |
| CCc1ccc(NC(=O)Cn2c(=O)n(Cc3ccc(C)cc3)c(=O)c3cccnc32)cc1 | 88% (inactive) |
| COc1ccc(NC(=O)c2oc3c(c2C)-c2nn(Cc4ccccc4Cl)cc2CC3)cc1OC | 53% (active) |
| COc1cc(C2c3c(-c4cc(C)ccc4O)n[nH]c3C(=O)N2CCCO)ccc1OCCC(C)C (stereo unspecified) | 58% (inactive) |
| Cn1c(=O)c2c(n3ncnc13)NC(=O)CC2c1cccc(F)c1 (stereo unspecified) | 66% (inactive) |
| CCNC(=S)Nc1cc(-c2ccc(Cl)cc2)[nH]n1 | 20% (active) |
| CCOc1cc(-c2ccc(OC(=O)c3ccc(C)cc3)c(OC)c2)cc(=O)c2c(C)oc(C)c12 | 99% (inactive) |
| CC(=O)Nc1ccc(NC(=O)C(NS(=O)(=O)c2ccc(Br)s2)c2ccccc2)cc1 (stereo unspecified) | 93% (inactive) |
| CCc1nn(Cc2ccc(Cl)cc2)c(=O)c2cc3cc(C)ccc3n12 | 94% (inactive) |
| CCOc1ccc(-c2cc(C(=O)NCc3ccccc3Cl)c3ccccc3n2)cc1 | 89% (inactive) |
| Cc1ccc(CNC(=O)C(=O)NCC(c2ccc3c(c2)OCO3)N2CCOCC2)cc1 (stereo unspecified) | 64% (inactive) |

| Compound | survival |
| --- | --- |
| CCN1CCN(Cc2c(C)[nH]c3c(C)cc(C)cc3c2=O)CC1 | 59% (inactive) |
| O=S(=O)(NCCc1csc2nc(-c3ccc(Cl)cc3)nn12)c1cccs1 | 84% (inactive) |
| CCS(=O)(=O)N1CC(=O)N(c2ccc(C)c(C)c2)C(C)(C(=O)NC2CCCCC2)C1 (stereo unspecified) | 87% (inactive) |
| CC1CC(C)CN(C(=O)c2ccc(Cl)cc2)C1 (stereo unspecified) | 96% (inactive) |
| CC(C)(C)c1ccc(CN(Cc2ccco2)Cc2nnnn2C2CCCCC2)cc1 | 105% (inactive) |
| CCOCCCNC(=O)c1cc2c(=O)[nH]c3ccccc3c2n1C | 116% (inactive) |
| CCOc1ccc(CCNC(=O)CN2C(=O)c3cccnc3Oc3ccc(C)cc32)cc1OCC | 67% (inactive) |
| Cc1ccc(-c2nc(S(=O)(=O)c3ccc(C)cc3)c(N3CCCCC3)o2)cc1 | 0% (active) |
| CN(Cc1ccccc1)C(=O)CSc1nc(-c2ccc(F)cc2)cc(C(F)(F)F)n1 | 31% (active) |
| CC(=O)Nc1ccc(S(=O)(=O)Nc2cc(-c3cn4ccccc4n3)ccc2C)cc1 | 67% (inactive) |
| CCOC(=O)c1ccc(NC(=O)CSc2nnc3c4ccccc4n(CC)c3n2)cc1 | 72% (inactive) |
| CC(C)Cn1c(-c2ccccc2Cl)nc2ccccc21 | -2% (active) |
| CC(=O)Nc1ccc(C(=O)NCCN2CCOCC2)cc1 | 96% (inactive) |
| Cc1oc(-c2cccc(Cl)c2)nc1CN1CCC(C(=O)NCCCN2CCN(c3cccc(Cl)c3)CC2)CC1 | 63% (inactive) |
| CCCCOc1ccccc1C(=O)Nc1onc2c1CCCC2 | 55% (inactive) |
| COc1ccc(NS(=O)(=O)c2ccc3c(c2)CCN3C(=O)C2CC2)cc1OC | 86% (inactive) |
| COC(=O)CNC(=O)Nc1cc(C(=O)NCc2ccc(C)cc2)ccc1N1CCCC1 | 76% (inactive) |
| CC(C)c1ccc(NS(=O)(=O)c2ccc3[nH]cc(C(=O)NCCc4ccccc4)c(=O)c3c2)cc1 | 73% (inactive) |
| CCc1nc2nc(C)cc(Nc3ccc(Br)cc3F)n2n1 | 128% (inactive) |
